Data reported in paper PMC5540273 (PLoS ONE, 2017).

tested on: DMPK; settings: concentration: 1 μM, replicates: in singlicate; n = 1
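Also: KINOMEscan kinase panel screen.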

**Q.** CN1C(=O)C(Nc2cc(Cl)c(O)c(Cl)c2)=C(c2ccc(Cl)cc2)C1=O [SB-404321] was tested. Which “%Inh” value did it give?
**A.** 0%

**Q.** Which “%Inh” value does the source give for CCC(=O)c1c(-c2ccccc2)c2cc(Cl)ccc2c(=O)n1Cc1cc(C(=O)NC2CC2)n(C)n1 here?
**A.** 0%

**Q.** COc1cccc(C2=C(Nc3cccc(C(=O)O)c3)C(=O)NC2=O)c1 [SB-390770] was tested. Which “%Inh” value did it give?
**A.** 0%

**Q.** O=C(Nc1ccc2c(c1)OCO2)NC1CCN(c2ccnc(NCc3ccc(F)cc3)n2)CC1 [GSK1379859] was tested. Which “%Inh” value did it give?
**A.** 0%

**Q.** COc1cc2nccc(Nc3cccc(Oc4ccccc4)c3)c2cc1OC.Cl [GW284543] was tested. Which “%Inh” value did it give?
**A.** 0%

**Q.** How did the “%Inh” value turn out when COc1cc(Nc2nccc(N3CCC(NC(=O)C(C)c4ccc(Cl)cc4)C3)n2)cc(OC)c1OC (stereo not shown) [GSK1379757] was run?
**A.** 0%

**Q.** Which “%Inh” value does the source give for Cc1ccccc1COc1cc(-n2cnc3cc(Cl)ccc32)sc1C(N)=O [GW813349] here?
**A.** 0%

**Q.** Which “%Inh” value does the source give for CCC(=O)c1c(-c2ccccc2)c2cc(Cl)ccc2c(=O)n1Cc1cc(S(C)(=O)=O)n(CCC(C)(C)O)n1 here?
**A.** 11%

**Q.** Cc1nn2c(=O)cc(N3CCOCC3)nc2n1Cc1cccc(Cl)c1Cl [GSK2342769] was tested. Which “%Inh” value did it give?
**A.** 0%

**Q.** With COc1ccc(Nc2nccc(N3CCC(NS(=O)(=O)c4ccc(NC(C)=O)cc4)C3)n2)cc1 (stereo not shown) [GSK1379729] as the molecule, how does the “%Inh” value read?
**A.** 0%

**Q.** Which “%Inh” value does the source give for Cc1cccc(-c2nc(Nc3ccc4c(cnn4C)c3)c3ccccc3n2)n1 [GW876731] here?
**A.** 8%

**Q.** With C[C@@H]1CC[C@H](C(=O)NC2CCCCC2)CN1c1cc(-c2ccc3c(N)n[nH]c3c2)nc(N)n1 [GSK2291363] as the molecule, how does the “%Inh” value read?
**A.** 0%

**Q.** For COc1cc2ncn(-c3cc(OCc4ccncc4Br)c(C(N)=O)s3)c2cc1OC [GW854278], which “%Inh” value is on record?
**A.** 3%

**Q.** Cc1ccc(-c2ccc3c(ccc4sc5c(c43)NC[C@@H](C)N=C5N(C)C)n2)cn1 was tested. Which “%Inh” value did it give?
**A.** 0%

**Q.** COc1ccc(-c2coc3ccc(-c4nnc(SCc5cccc(C#N)c5)o4)cc23)cc1 was tested. Which “%Inh” value did it give?
**A.** 0%

**Q.** How did the “%Inh” value turn out when Cc1cc(Nc2nc(-c3cccc(C)n3)nc3ccccc23)ccn1 [GW872411] was run?
**A.** 0%

**Q.** For Cl.NS(=O)(=O)c1cccc(Nc2cc(-c3ccc(F)cc3)n[nH]2)c1 [GW824645], which “%Inh” value is on record?
**A.** 1%

**Q.** CC(C)(C)c1ccc(C(=O)Nc2cn3cc(-c4ccccc4)ccc3n2)cc1 was tested. Which “%Inh” value did it give?
**A.** 0%

**Q.** CCn1c(-c2ccoc2)nc2cnccc21 [SB-733887] was tested. Which “%Inh” value did it give?
**A.** 0%

**Q.** How did the “%Inh” value turn out when Nc1n[nH]c2nnc(-c3ccccc3)c(-c3ccccc3)c12 [GW554060] was run?
**A.** 0%

**Q.** With CN(C)c1cc(-c2ccc3c(N)n[nH]c3c2)nc(N)n1 [GSK2219329] as the molecule, how does the “%Inh” value read?
**A.** 0%

**Q.** For Nc1ncnc2c1ncn2-c1cccc(F)c1 [SKF-97560], which “%Inh” value is on record?
**A.** 0%

**Q.** For Nc1nc(-c2ccccc2F)c(-c2ccnc3ccccc23)s1 [GW560459], which “%Inh” value is on record?
**A.** 0%

**Q.** Which “%Inh” value does the source give for CCn1c(-c2nonc2N)nc2ccccc21 [SB-693162/GW549034] here?
**A.** 0%

**Q.** With Cc1ccc(Oc2ccc(Nc3ncnc4cc[nH]c34)cc2C)cn1 as the molecule, how does the “%Inh” value read?
**A.** 0%

**Q.** With Cc1nnc(-c2ccc(C)c(-c3ccc(C(=O)O)cc3)c2)o1 [GW608005] as the molecule, how does the “%Inh” value read?
**A.** 0%

**Q.** With CCS(=O)c1ccc(-c2coc3ccc(-c4nnc(C)o4)cc23)cc1 (stereo not shown) as the molecule, how does the “%Inh” value read?
**A.** 6%

**Q.** With COC(=O)c1c(-c2ccccc2)c2cc(C)ccc2c(=O)n1Cc1ccccc1 as the molecule, how does the “%Inh” value read?
**A.** 0%

**Q.** Which “%Inh” value does the source give for Nc1nccc2scc(-c3ccc4c(c3)CCN4C(=O)Cc3ccccc3)c12 [GSK2576924] here?
**A.** 0%

**Q.** With OCCCNc1nccc(-c2c(-c3cccc(C(F)(F)F)c3)nn3cc(C(F)(F)F)ccc23)n1 [GW630813] as the molecule, how does the “%Inh” value read?
**A.** 0%

**Q.** O=c1cc(N2CCOCC2)nc2n(Cc3ccc(F)c(Cl)c3)ccn12 [GSK2297099] was tested. Which “%Inh” value did it give?
**A.** 0%

**Q.** For Cc1nnc(-c2ccc3ncn(-c4ccc(S(C)=O)cc4)c3c2)o1 (stereo not shown), which “%Inh” value is on record?
**A.** 1%

**Q.** For COC(=O)c1c(-c2ccccc2)c2cc(Br)ccc2c(=O)n1Cc1ccc(NC(=O)CCC(=O)O)cc1, which “%Inh” value is on record?
**A.** 0%

**Q.** COc1cc(OC)cc(-c2cc3cnc(N)nc3nc2NC(=O)NC(C)(C)C)c1 was tested. Which “%Inh” value did it give?
**A.** 16%

**Q.** How did the “%Inh” value turn out when Nc1ncnc2c1ncn2-c1ccc(Cl)cc1 [AH2635] was run?
**A.** 0%

**Q.** Which “%Inh” value does the source give for Cl.c1ccc(Cn2cnc3cc(Nc4ncnc5ccccc45)ccc32)cc1 [GW272142] here?
**A.** 0%

**Q.** With CCC(=O)c1c(-c2ccccc2)c2cc(Cl)ccc2c(=O)n1Cc1ccc(C(=O)O)cc1 as the molecule, how does the “%Inh” value read?
**A.** 0%
